# Assay outcomes deposited in PubChem BioAssay by National Center for Advancing Translational Sciences (NCATS).
# Sampled rows, rich in hits. Any-hit rate of the full collection: about 2%.
# ClpP mod: qHTS Assay for Activators of ClpP; purified B. subtilis ClpP, FRET peptide cleavage, 20 min; actives 1.9% (n = 340,000); AID 651965, 2013; ATP-dependent Clp protease proteolytic subunit (Bacillus subtilis (strain 168)), P80244; Potency, µM (series often up to 57.5 µM), for inactives: top-dose activity change, negative = active; active means well fitted falling curve with a large enough effect; further: potency means the concentration at half of the fitted maximal effect; the source files actives as falling curves though it sought activators and does not explain the sign; nearly all actives have a fitted effect of over 65% in size
#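 Buffer: 100 mM Tris/HCl pH8, 100 mM KCl, 0.05% low protease BSA, 2.5% glycerol, 0.01% Tween-20. ClpP 10 microg/mL final; 20 min RT; delta FRET normalized to ADEP and DMSO controls.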
# NPSR antag: antagonists of human neuropeptide S receptor cAMP signaling | Q6W5P4 | CHO-NPSR cells, cAMP TR-FRET, antagonist mode | Potency, µM (doses to about 38.3 µM), inactives show at the highest dose activity change, negative = inhibition, most hits filed as inhibitors | actives 1% (n = 220,000); further: potency means the concentration at half of the fitted maximal effect; on the % scale 0 is the no-effect control and ±100 the full control effect; nearly all actives have a fitted effect of over 50% in size
# PKM2 act: activators of human pyruvate kinase M2; P14618; purified PKM2, Kinase-Glo ATP luminescence, activation; response scale: 0% is enzyme alone, no compound; Potency, µM (highest dose often 57.5 µM), inactives show top-dose activation, actives largely listed as activators; actives 0.34% (n = 260,000); further: potency means the concentration at half of the fitted maximal effect; on the % scale 0 is the no-effect control and ±100 the full control effect; nearly all actives have a fitted effect of over 55% in size
# Target sequence (P14618 whole entry, looked up): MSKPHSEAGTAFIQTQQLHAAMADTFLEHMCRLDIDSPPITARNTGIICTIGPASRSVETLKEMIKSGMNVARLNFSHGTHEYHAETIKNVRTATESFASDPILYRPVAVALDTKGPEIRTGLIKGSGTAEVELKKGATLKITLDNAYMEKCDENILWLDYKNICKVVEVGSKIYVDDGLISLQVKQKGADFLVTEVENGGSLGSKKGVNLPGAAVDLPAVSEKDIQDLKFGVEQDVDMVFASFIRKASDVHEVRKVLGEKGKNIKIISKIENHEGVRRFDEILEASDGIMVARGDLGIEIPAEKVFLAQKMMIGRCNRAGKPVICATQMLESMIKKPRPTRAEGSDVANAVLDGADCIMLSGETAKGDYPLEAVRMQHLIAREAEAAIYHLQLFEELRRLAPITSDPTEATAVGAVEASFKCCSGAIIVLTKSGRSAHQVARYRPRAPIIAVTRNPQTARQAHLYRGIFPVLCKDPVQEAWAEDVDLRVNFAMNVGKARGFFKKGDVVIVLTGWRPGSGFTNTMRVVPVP
#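 Purified hPK-M2 (>95% pure) converted ADP (0.1 mM final) to ATP with 0.5 mM PEP in 50 mM imidazole pH7.2, KCl, MgCl2, Tween 20, BSA; 1 h at room temperature. ATP detected by Kinase-Glo luminescence.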
# IL-2 act: activates IL-2 in a cell-based reporter assay. IL-2 activation reporter assay, cell-based qHTS; stimulated with anti-CD3/CD4/CD28 beads; in transgenic mouse T cells. activation, % (series mostly up to about 46 µM). actives 0.065% (n = 360,000); in the data active means activation above about 50%; further: 0% is about no effect
#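 Screening format: compound pinned onto unstimulated transgenic mouse T cells, 60 min incubation, then anti-CD3/anti-CD4/anti-CD28 bead stimulation for 18 hours at 37 degrees C, followed by EGFP and DsRed detection.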
# * marks the source's active call; other numbers are inactive results; ? = inconclusive; · = no result given; [ ] = remark or other dose. Unless noted, the call rests on the fitted dose curve; in most records, active means well fitted curve in the direction sought with a large enough effect; inconclusive means small, poorly fitted or top-dose-only effect, or another doubt; inactive means no such curve, though single readings can be large; an effect the other way counts as inactive or inconclusive.
SMILES,ClpP mod,NPSR antag,PKM2 act,IL-2 act
COc1ccc2oc(C(=O)Nc3nc4ccc(S(C)(=O)=O)cc4s3)c(C)c2c1,15.8µM*,·,·,-0.9
CC(=O)c1cn(CC(=O)Nc2ccccc2F)c2ccccc12,·,·,0.8%,-3.4
COCCn1c(-c2ccc(-c3ccccc3Cl)o2)nc2c1c(=O)[nH]c(=O)n2CC(C)C,3.98µM*,-5.2%[46.1 µM],28.2µM*,2.4
C=CCn1c(=O)c(C(=O)Nc2cc(C)ccn2)c(O)c2ccccc21,-0.7%,·,8.4%,0.8
Cc1ccc(Nc2c(-c3ccccn3)nc3cc(C)ccn23)cc1,·,?,-1.1%,-0.5
COCCCNC(=O)C[C@@H]1C[C@@]2(C(=O)OC)CC(C)(C)CC=C2N(CCc2ccc(OC)c(OC)c2)C1=O,-0.1%,·,·,0.5
CCOC(=O)C1CCN(C(=O)c2cc3cc4ccc(OC)cc4nc3o2)CC1,3.6%,·,·,-2.1
CCCc1cnc2c(c1SCC(=O)Nc1c(C)cc(C)cc1C)c(=O)n(C)c(=O)n2C,-0.8%,·,·,·
Cc1c(C(=O)O)cccc1-n1c(C)cc(/C=N/Nc2ccc([N+](=O)[O-])cn2)c1C,1.3%,10µM*,3.9%,2.7
CCCCCC(=O)Nc1cccc(S(=O)(=O)NC2=NCCC2)c1,35.5µM*,·,·,0.1
CCN1CCN(CC(=O)Nc2c(OC)cccc2OC)CC1,22.4µM*,·,·,-2.5
O=C(O)c1cc2c(ccc3ccccc32)o1,28.2µM*,-2.5%[46.1 µM],-9.7%,-1.8
Cc1c(C(=O)Oc2cccc3cccnc23)cccc1[N+](=O)[O-],·,-24.1%,-6.1%,-1.0
COc1ccc2oc(C(=O)NC(C)c3ccccn3)c(C)c2c1 (stereo unspecified),25.1µM*,·,·,-1.5
Cc1cc(C)c2c(=O)n(CC(=O)N3CCC(Cc4ccccc4)CC3)sc2n1,·,-26.3%,1.58µM*,·
O=C(C1=NN(c2ccccc2)C2C(=O)N(c3ccc(Cl)cc3)C(=O)C12)c1ccccc1 (stereo unspecified),0.7%,-5.2%,-12.6%,-0.4
CC1CCC/C(=C\Nc2ccccc2C(=O)O)C1=O (stereo unspecified),22.4µM*,0.9%[46.1 µM],-0.4%,-3.1
Cc1nc2c(C)cccc2c(SC(=N)N)c1CC=C(Cl)Cl,-19.5%,-6.1%[7.67 µM],1.3%,1.9
COc1cc2c(C#N)c(N3CCCCC3)nc(N)c2c(N)n1,28.2µM*,-8.3%[46.1 µM],5.2%,-0.3
COc1ccc(-c2noc3c2-c2nc(-c4ccccc4C)sc2CC3)cc1,25.1µM*,·,·,0.3
O=c1c2ccccc2nc2n1CCc1c-2[nH]c2ccccc12,3.7%,-9.0%[46.1 µM],·,0.0
Cc1ccc(S(=O)(=O)Nc2ccccc2C(=O)Nc2nc(-c3ccc(F)cc3)cs2)cc1,15.8µM*,?,-18.4%,-4.2
CCCCn1c(=O)[nH]c(=O)c2c1nc(-c1ccc(-c3ccccc3Br)o1)n2CCOC,31.6µM*,-20.5%[46.1 µM],?,-0.3
CSc1nc(C)cc(C)c1C#N,-1.9%,8.8%[46.1 µM],-1.2%,-2.8
CCc1ccc(N2CC(C(=O)N3CCN(c4ccc([N+](=O)[O-])cc4)CC3)CC2=O)cc1 (stereo unspecified),-2.1%,·,·,-3.0
SMILES,ClpP mod,NPSR antag,PKM2 act,IL-2 act
COc1cccc(NS(=O)(=O)c2ccc3c(c2)CC(=O)N3)c1,1.1%,·,·,0.1
O=C1OCCC1Sc1nc2ccccc2c(=O)n1Cc1ccc(F)cc1 (stereo unspecified),0.6%,-6.1%,-3.7%,0.4
Cc1ccc(S(=O)(=O)NC(=O)c2cccc(N(C)C)c2)cc1,-18.9%,·,·,0.9
CCOC(=O)c1cc(-c2cccs2)nc2onc(C)c12,31.6µM*,-2.3%[46.1 µM],1.9%,1.7
C/C(CCC1CC(C)OC1=O)=N/Nc1nc(-c2ccccc2)cs1 (stereo unspecified),-0.7%,1.7%,6.8%,-5.9
CCOC(=O)c1cnc(Nc2nc3ccccc3o2)nc1CSc1ncccn1,-3.5%,·,·,-4.8
N=c1n(CCCOc2ccc(F)cc2)c2ccccc2n1CC(N)=O,·,4.1%,-0.7%,-0.3
O=C(Cn1cnc2c(nnn2Cc2ccccc2)c1=O)c1ccc(Cl)cc1,-1.8%,-9.6%[46.1 µM],-1.2%,-1.0
Fc1ccccc1N=C1NN=C(c2ccccc2)CS1,10µM*,-8.4%,-1.0%,-0.9
O=C(Nc1ccc(F)cc1)Nc1ccc(N2CCCC2)c(S(=O)(=O)Nc2ccccc2Cl)c1,-5.7%,10µM*,-3.5%,-4.5
COc1ccc(NC(=S)/N=C(\N)Nc2nc(C)c3ccc(C)cc3n2)cc1,-1.5%,8.0%,-0.8%,-2.4
Nc1ccc(C(=O)OCCCc2nc3ccccc3[nH]2)cc1,28.2µM*,-0.2%[46.1 µM],-10.0%,-0.4
